Measured values: ChEMBL document CHEMBL4513216, “Probing the Open Global Health Chemical Diversity Library for Multistage-Active Starting Points for Next-Generation Antimalarials” (ACS Infect Dis, 2020)
In all, about 69,000 compounds went through this assay and about 8,600 (12%) showed an effect of 50% or more. This is one part of a sample in which strong results are shown more often than they occur.

system: Plasmodium berghei; assay: Screen against P. berghei liver stage (PbLuc), transformed with Luciferase, at 10uM; type: functional, HepG2; details: tested at 10 uM

Structure (SMILES) | INHIBITION
CC(C)C(=O)NC1CCN(Cc2cccc3c2OCCO3)CC1 | 6.81%
CCN(CC(C)O)C(=O)Nc1cnn(CCOC)c1 (stereo not given) | 29.8%
CN1CCC2(CC1)CN(C(=O)c1onc3ccccc13)CCCN2C | 24.2%
NC(=O)C1CCN(C(=O)NCc2ccccc2-n2cccn2)C1 (stereo not given) | 0.914%
CCNC(=O)NC(=O)CNC1(c2noc(C)n2)CCCC1 | 43.8%
CCOCc1ncn2c1CN(S(=O)(=O)c1ccc(C)cc1)CC2 | -51.9%
CC(C)n1ccnc1C1CCN(c2nccc(C(F)(F)F)n2)CC1 | 11.5%
Cc1nc(N2CCCC2)ncc1-c1cc(O)nc(N2CCCCC2)n1 | 36.6%
COc1ccc(N2CCN(Cc3nc(CSC)no3)C(C)C2=O)cc1 (stereo not given) | -0.55%
Cc1ccc(CN2CC[C@H]3[C@@H]2CCC(=O)N3CCN2CCCC2)s1 | 32.4%
Cc1ccc(N2C[C@@H]3CN(Cc4csc(C)n4)CCO[C@@H]3C2)nn1 | 42.6%
O=C(NC1CCN(C2CC2)C1)c1cn(-c2ccc(F)cc2)nn1 (stereo not given) | 14.3%
CCOCCN1CCN(C(C)c2nc(C3CC3)no2)CC1 (stereo not given) | 0.55%
CCOCC1c2c(ncn2C)CCN1C(=O)c1ccoc1 (stereo not given) | -3.17%
CN1CCN([C@@H]2CN(C(=O)c3cc4ccc(F)cc4[nH]3)C[C@H]2O)CC1 | 36%
Cn1cc(C2=NOC(C(=O)NC3(c4ccccc4F)CCCC3)C2)cn1 (stereo not given) | 45.6%
CC(C)Cc1cc(C(=O)NC(C)(C)CN2CCCCCC2)on1 | 58.7%
COCC(=O)N1CCC(c2csc(NC(C)=O)n2)CC1 | 17.1%
CCOCCc1nc(CCc2ccccc2)n[nH]1 | 26.7%
CC(=O)N(C)C1CCC2(CC1)CNC(=O)c1cc(C)ccc1O2 (stereo not given) | -20.2%
Cc1noc(C)c1CN1CCCC(c2noc(C3CC3)n2)C1 (stereo not given) | -12.2%
CCOc1ccc(NC(C)=O)cc1S(=O)(=O)Nc1cc(C)on1 | 54.2%

Structure (SMILES) | INHIBITION
CSCCC(=O)N1CCN(CC(C)O)CC1 (stereo not given) | 68.2%
CCCC(O)CN1CCC(=O)N(CCOC)Cc2cc3c(cc21)OCO3 (stereo not given) | 22.2%
Cc1cnc(N2CCN3C[C@H](OCc4ccccn4)C[C@H]3C2)nc1 | 42.3%
CC(=O)NC1CCN(c2cc(-c3ccccc3)nc3c(C)c(C)nn23)C1 (stereo not given) | -3.58%
Cc1ccccc1-n1cnc(Cl)c1CO | 59.3%
COCCNc1ccccc1CNC(=O)C1CCCOC1 (stereo not given) | 35.1%
c1ccc2oc(CN3CCCC3Cn3cncn3)nc2c1 (stereo not given) | -4.94%
CN(CC(=O)NCC(=O)Nc1ccc(F)cc1)Cc1cccs1 | 5.87%
CC(C)c1sc(Cl)nc1C(=O)NCc1ccncc1 | -23%
CCN(CC)c1ncc(Cl)c(C(=O)NC2CC2)n1 | 57.3%
O=C(CCc1ccccn1)N1CCCN(C(=O)CC2CCCC2)CC1 | 21.5%
COc1ccccc1CN1C(=O)O[C@@H]2CN(c3nc(C)cnc3C)C[C@@H]21 | 20.9%
CCc1noc(CCC(=O)N[C@@H]2CC[C@@H](n3ccnc3C)[C@@H]2O)n1 | 56.8%
Cc1ccc(Cl)cc1C(=O)N1CCC2(CC1)c1ccccc1[C@@H](N)[C@@H]2O | 80.1%
N#Cc1cccc(CN2CCC3(CC2)CC(c2ccncc2)C(=O)N3)c1 (stereo not given) | -1.26%
CC1CN(C)CCN1C(=O)c1ccn(-c2cccc(Cl)c2)n1 (stereo not given) | 10%
CCC(=O)N1Cc2nccn2CC(CN(C)Cc2cccnc2)C1 (stereo not given) | 39.2%
Cc1nc(NS(=O)(=O)c2ccc(C)c(Br)c2)no1 | 68.3%
CCc1noc(C)c1C(=O)NCC(c1ccc(C)cc1)N(C)C (stereo not given) | -25.4%
CCCN(CCC)C(=O)CN(C)C1CCc2ccccc21 (stereo not given) | 15.55%
Cc1ccc(OC(C)CNC(=O)c2c[nH]nn2)cc1 (stereo not given) | 0.0944%
NC(=O)C1CN(c2ccc(Br)cn2)CCO1 (stereo not given) | 69.7%

Structure (SMILES) | INHIBITION
CCOCCn1c(=O)[nH]c2cc(C(=O)N(C)Cc3cnn(C)c3)ccc21 | 24.065%
O=C(NCCNc1cnccn1)N1CCCCCC1 | 47%
CC(NC(=O)Cn1cccn1)c1ccc2c(c1)OCCO2 (stereo not given) | 41.5%
CCN(CC)c1ccc(C(=O)N2CCCC(n3cncn3)C2)cn1 (stereo not given) | -12.7%
O=C(CN1CCCC1CC(=O)c1ccccc1)NCc1ccccn1 (stereo not given) | 1.93%
COCC(=O)Nc1ccc2c(c1)C1(CCOCC1)CN2CCF | -4.08%
O=c1c(NCc2ccncc2)c(NCC(O)CN2CCOCC2)c1=O (stereo not given) | 50.8%
Cc1cnc(NCC(C)(C)N2CCOCC2)nc1 | 65.7%
CN(C)c1cc(C2CCCN(S(=O)(=O)c3cn(C)cn3)C2)ccn1 (stereo not given) | -44.2%
CS(=O)(=O)N[C@@H]1CCO[C@]2(CCN(C(=O)c3cnccn3)C2)C1 | 32.4%
CC(C)C1CCCN1C(=O)Nc1ccc(=O)n(C)c1 (stereo not given) | -22.1%
CCOCCNC(=O)c1cc(COc2cncc(Cl)c2)on1 | 29%
Cc1cc(C)n(CC2CCCN2C(=O)c2ccnc(N(C)C)c2)n1 (stereo not given) | 3.73%
CCN(CC)C(=O)CCc1c(C)nc2cc(O)nn2c1C | 34.7%
CCN1CCCC12CCN(Cc1cccnc1OC)CC2 | 42.3%
CN1CCN(Cc2noc(CC3CCc4ccccc43)n2)CC1 (stereo not given) | 42.1%
CC(C)NC(=O)N1CCC2(CC(=O)N(c3cccc(F)c3)C2)C1 (stereo not given) | 7.65%
Cc1nc(C2CN(Cc3ccc(F)cc3Br)CCO2)no1 (stereo not given) | 11.8%
COc1ccc2cc(CN(C)CCc3cn[nH]c3)c(=O)[nH]c2c1 | 36.5%
CCCS(=O)(=O)N1CCC2(CN(c3ccccc3)C(=O)CN2C)C1 (stereo not given) | 41.2%
CC(C)c1ncc2c(n1)CN(CCCc1nc3ccccc3o1)CC2 | 40.9%
